Here are results for 28 compounds from PubChem BioAssay AID488840 (Broad Institute, 2010).

Out of some 1,400 compounds screened, about 45 (3%) were called active.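 The calls were made as follows: active = half-maximal dose of signal decrease from fit no higher than ten times the top valid tested dose; inconclusive = fit invalid, or curve flat with 30 to 70% inhibition; inactive = the rest.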 Only a sample is shown. Measured potencies and affinities stand elsewhere.

Lysine-specific demethylase 4A (Homo sapiens), sequence (O75164 whole entry, looked up): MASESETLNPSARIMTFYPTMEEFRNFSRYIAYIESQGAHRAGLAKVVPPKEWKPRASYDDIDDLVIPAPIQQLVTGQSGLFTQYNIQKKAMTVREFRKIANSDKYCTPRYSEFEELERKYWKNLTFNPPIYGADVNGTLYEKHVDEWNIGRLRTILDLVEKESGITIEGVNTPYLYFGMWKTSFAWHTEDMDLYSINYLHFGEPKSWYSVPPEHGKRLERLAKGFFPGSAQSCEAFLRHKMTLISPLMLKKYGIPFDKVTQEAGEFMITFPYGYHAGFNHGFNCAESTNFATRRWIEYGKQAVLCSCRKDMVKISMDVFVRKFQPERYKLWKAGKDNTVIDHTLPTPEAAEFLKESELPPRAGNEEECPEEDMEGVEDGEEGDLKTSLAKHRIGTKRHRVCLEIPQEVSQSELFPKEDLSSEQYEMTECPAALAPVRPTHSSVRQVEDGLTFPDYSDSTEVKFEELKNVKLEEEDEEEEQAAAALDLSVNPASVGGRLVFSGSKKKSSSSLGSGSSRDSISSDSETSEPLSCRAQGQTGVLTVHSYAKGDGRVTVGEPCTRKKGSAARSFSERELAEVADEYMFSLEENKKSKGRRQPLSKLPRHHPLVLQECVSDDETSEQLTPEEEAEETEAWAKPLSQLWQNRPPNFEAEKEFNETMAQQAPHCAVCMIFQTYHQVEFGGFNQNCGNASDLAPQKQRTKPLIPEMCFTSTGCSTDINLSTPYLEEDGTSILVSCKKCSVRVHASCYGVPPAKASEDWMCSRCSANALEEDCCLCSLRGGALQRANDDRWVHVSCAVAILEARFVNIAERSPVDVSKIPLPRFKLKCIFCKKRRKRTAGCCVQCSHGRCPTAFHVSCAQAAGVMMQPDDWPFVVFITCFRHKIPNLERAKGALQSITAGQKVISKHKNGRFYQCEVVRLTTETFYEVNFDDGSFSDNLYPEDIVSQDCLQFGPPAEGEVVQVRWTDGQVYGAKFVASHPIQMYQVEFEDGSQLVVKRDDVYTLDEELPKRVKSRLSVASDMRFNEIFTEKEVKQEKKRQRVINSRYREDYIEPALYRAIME

The experiment has as its target Lysine-specific demethylase 4A (Homo sapiens) (UniProt O75164). Kind of experiment: JMJD2A histone demethylase inhibitors, dose response, selectivity assay for GASC-1 inhibitor project, biochemical, DELFIA europium, cherry-picked samples (AID 488840).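 Also: europium signal reports the dimethyl H3K9 product detected by antibody so inhibitors lower it.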 As to conditions: GST-JMJD2A(1-420) H3K9me3 demethylation; series mostly up to 6 µM.
`COc1cc2c(cc1OC)C(COc1ccc(F)cc1)NCC2` (stereo not drawn): the compound was classed as inactive.
The value for `CC(C)CN(C(=O)c1ccc(N2CCCC2=O)cc1)c1c(N)n(Cc2ccccc2)c(=O)[nH]c1=O` was “inactive”; that for `OC(COc1ccc2ccccc2c1Br)Cn1cnc(-c2ccccc2)c1` (stereo not drawn) was “inactive”; that for `COc1ccc2cc3cc(C(=O)N4CCN(C5CCCCC5)CC4)oc3nc2c1` was “inactive”.
For the compound `C[C@@H]1CN([C@H](C)CO)C(=O)c2cccc(NS(=O)(=O)c3ccccc3)c2O[C@H]1CN(C)C`, the result was inactive.
`COC(=O)c1cc(C#N)c(OC)nc1C`: the compound was classed as inactive.
The entry for `CSc1ccc(-c2nc(CSCC(=O)N3CCOCC3)c(C)o2)cc1` is “inactive”; for `Cc1ccc(/C=N\NC(=O)c2cc([N+](=O)[O-])cc([N+](=O)[O-])c2)o1` it is “inactive”.
The value for `O=C(N/N=C/c1cc([N+](=O)[O-])cc([N+](=O)[O-])c1O)/C(=C\c1cccs1)NC(=O)c1ccccc1` was “inactive”.
The entry for `COc1cc(C#N)c(N=C(SCC#N)N2CCOCC2)cc1OC` is “inactive”.
With `Cc1ccc(NC(=O)C(=O)NCCN2CCN(C(=O)C(c3ccccc3)c3ccccc3)CC2)cc1`, the outcome was inactive.
As to `COc1ccc(CCN2C(=O)CC(NNC(=O)c3ccccc3Br)C2=O)cc1` (stereo not drawn), the outcome was inactive.
For the compound `CNC(=O)/C(C#N)=C/c1c(N(Cc2ccccc2)Cc2ccccc2)nc2ccccn2c1=O`, the outcome was inactive.
The entry for `O=C(CSc1nnc(CNC(=O)c2ccccc2F)o1)NCCc1ccccc1` is “inactive”; for `COc1ccc(NC(=O)C2OC3OC(C)(C)OC3C3OC(C)(C)OC23)cc1` (stereo not drawn) it is “inactive”; for `C=CCOc1ccc(C(=O)NC2CCCCC2)cc1` it is “inactive”.
The value for `Cc1cc(=O)[nH]c(CN2CCOCC2)n1` was “inactive”.
The value for `COc1ccc(N2CCN(C(=O)c3nn(C)c4c3CS(=O)(=O)c3ccccc3-4)CC2)cc1` was “inactive”; that for `O=c1cc(NC2CCCCCC2)[nH]c(=O)[nH]1` was “inactive”; that for `CCCc1nn2c(=O)cc(CSCC(=O)Nc3ccccc3)nc2s1` was “inactive”.
Take `Cc1nnsc1C(=O)NNS(=O)(=O)c1ccccc1`: the outcome was inactive.
On to `CCC(=O)N1CCc2cc(S(=O)(=O)CCC(=O)Nc3cccc(F)c3)ccc21`, for which the call was inactive.
The entry for `C#CCOCCOCCOCCNc1nc(N2CCOCC2)nc(N2CCN(C(=O)[C@H](Cc3cc4ccccc4[nH]3)n3cc([C@@H](N)CC(C)C)nn3)CC2)n1` is “inactive”.
`COc1ccc(NC(=S)N2CCC(C(=O)N3CCCCCC3)CC2)cc1`: the call was inactive.
The entry for `CC(=O)Nc1ccc(NC(=O)C2CCN(C(=O)c3cccs3)CC2)cc1` is “inactive”.
The value for `CCC(CC)NC(=O)CSc1nnc(-c2ccc(OC)cc2)n1C(C)C` was “inactive”; that for `Cc1ccc(CNC(=O)CCC2CCCN(Cc3ccc4cccc(F)c4n3)C2)o1` (stereo not drawn) was “inactive”; that for `COc1ccc(/C=N/Nc2cc(=O)n(C)c(=O)n2C)cc1OC` was “inactive”.
